Holding throughout (set-up): scale not given: direction of the effect not stated beside the values
Assay [1] has as its target Protein translocase subunit SecA (Escherichia coli (strain K12)) (UniProt P10408). Nature of the assay: Assay to Identify E. coli SecA ATPase Inhibitors. The assay is classed as functional. The settings on record: 30 µM.
Assay [2] addresses T1, Ubiquitin-activating enzyme e1, putative (Leishmania donovani (strain BPK282A1)) (UniProt E9BSI1).
T1 sequence (whole entry): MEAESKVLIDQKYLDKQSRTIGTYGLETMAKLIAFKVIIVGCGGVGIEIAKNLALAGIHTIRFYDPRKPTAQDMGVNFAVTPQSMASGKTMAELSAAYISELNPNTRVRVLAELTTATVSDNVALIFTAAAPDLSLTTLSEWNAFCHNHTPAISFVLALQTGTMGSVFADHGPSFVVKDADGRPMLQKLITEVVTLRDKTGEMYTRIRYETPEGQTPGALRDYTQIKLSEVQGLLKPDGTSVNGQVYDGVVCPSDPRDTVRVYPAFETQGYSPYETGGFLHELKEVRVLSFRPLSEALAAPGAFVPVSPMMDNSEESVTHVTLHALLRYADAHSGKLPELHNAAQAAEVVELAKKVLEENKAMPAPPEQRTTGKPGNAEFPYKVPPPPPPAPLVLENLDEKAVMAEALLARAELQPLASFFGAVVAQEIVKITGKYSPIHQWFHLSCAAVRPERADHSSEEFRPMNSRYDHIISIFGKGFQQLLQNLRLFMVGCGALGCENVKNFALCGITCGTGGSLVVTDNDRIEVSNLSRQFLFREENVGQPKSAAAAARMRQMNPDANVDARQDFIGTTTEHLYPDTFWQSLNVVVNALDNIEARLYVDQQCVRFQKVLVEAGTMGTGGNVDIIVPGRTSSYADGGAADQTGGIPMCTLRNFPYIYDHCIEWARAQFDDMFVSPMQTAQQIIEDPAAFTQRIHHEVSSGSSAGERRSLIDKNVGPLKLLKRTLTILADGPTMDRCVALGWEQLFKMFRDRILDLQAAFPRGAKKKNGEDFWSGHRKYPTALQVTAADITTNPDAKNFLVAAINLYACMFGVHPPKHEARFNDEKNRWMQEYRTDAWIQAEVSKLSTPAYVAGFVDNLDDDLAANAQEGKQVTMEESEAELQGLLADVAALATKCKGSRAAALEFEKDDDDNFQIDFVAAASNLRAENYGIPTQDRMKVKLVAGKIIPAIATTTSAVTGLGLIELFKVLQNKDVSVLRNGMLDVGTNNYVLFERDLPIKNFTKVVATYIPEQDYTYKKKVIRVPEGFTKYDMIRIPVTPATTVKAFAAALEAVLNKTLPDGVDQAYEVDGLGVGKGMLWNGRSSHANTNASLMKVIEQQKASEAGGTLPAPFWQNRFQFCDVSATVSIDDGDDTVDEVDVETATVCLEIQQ
Description: Leishmania donovani Ubiquitin Activating Enzyme (LdE1). The assay is classed as functional. The note with it: 30 µM.

Assay [3] has as its target AMP-activated protein kinase, AMPK (Homo sapiens) (UniProt P54646+O43741+P54619+Q9UGJ0+Q9Y478+Q13131+Q9UGI9). Description: AMP-dependent Kinase enzyme assay. An in vitro enzyme assay that detects ADP turnover that is directly proportional to AMPK activity. This uses naive AMPK that is activated during the assay with MK-8722. It is filed as functional. The settings on record: 30 µM.

Assay [4] addresses Sialic acid-binding Ig-like lectin 9 (Homo sapiens) (UniProt Q9Y336). Nature of the assay: Hs-Siglec9 ALPHAscreen SOP 20170721. The settings on record: 10 µM. For orientation: In Alpha technology, singlet oxygen from a donor bead excites a nearby acceptor bead.
In a further assay the test system is Trypanosoma cruzi. Description: Trypanosoma cruzi phosphomannomutase and mannose-1-phosphate guanylyltransferase assay. The assay is classed as functional. The note with it: 10 µM.
Assay [5] deals with T2, Arginase-2, mitochondrial (Homo sapiens) (UniProt P78540).
T2 sequence (whole entry): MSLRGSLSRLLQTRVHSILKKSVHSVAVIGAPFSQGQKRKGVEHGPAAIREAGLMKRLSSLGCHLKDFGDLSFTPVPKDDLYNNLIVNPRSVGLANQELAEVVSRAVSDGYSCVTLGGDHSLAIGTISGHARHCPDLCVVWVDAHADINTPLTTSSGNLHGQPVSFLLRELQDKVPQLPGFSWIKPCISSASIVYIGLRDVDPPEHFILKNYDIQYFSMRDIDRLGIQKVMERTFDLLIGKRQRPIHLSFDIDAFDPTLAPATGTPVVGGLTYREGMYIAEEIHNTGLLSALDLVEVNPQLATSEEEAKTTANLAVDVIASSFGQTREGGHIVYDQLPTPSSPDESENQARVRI
Description: in vitro enzyme assay to detect the production of urea directly proportional to the activity of Arginase II. Also: in the data most compounds retested in dose-response had high values. It is filed as functional. The note with it: 33.3 µM.

In assay [6] the target is T3, Proteasome subunit beta (Trypanosoma cruzi) (UniProt O96673).
T3 sequence (whole entry): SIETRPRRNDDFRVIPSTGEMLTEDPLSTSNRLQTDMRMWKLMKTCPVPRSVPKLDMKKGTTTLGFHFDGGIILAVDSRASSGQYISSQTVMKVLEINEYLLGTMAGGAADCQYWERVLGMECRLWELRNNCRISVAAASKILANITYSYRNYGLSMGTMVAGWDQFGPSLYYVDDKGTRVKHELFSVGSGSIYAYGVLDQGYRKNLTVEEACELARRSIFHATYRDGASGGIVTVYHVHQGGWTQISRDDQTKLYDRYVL
Nature of the assay: Trypanosoma cruzi proteasome chymotrypsin-like activity (TcProtChymo) assay. Also: in the data most compounds retested in dose-response had high values. The assay is classed as functional. The note with it: 9.37 µM.

For the next assay, the species on record is Homo sapiens. Nature of the assay: To identify inhibition of the IFN signalling (Jak-Stat) pathway via expression of an eGFP reporter gene under the control of an IFN-stimulated response element (ISRE) containing MxA promoter. The assay is classed as functional. The settings on record: 30 µM. In general terms: In a reporter assay the amount or activity of a reporter protein is the signal.

Assay [7] has as its target T4, Tyrosyl-tRNA synthetase, putative (Trypanosoma cruzi (strain CL Brener)) (UniProt Q4DSP6).
T4 sequence (whole entry): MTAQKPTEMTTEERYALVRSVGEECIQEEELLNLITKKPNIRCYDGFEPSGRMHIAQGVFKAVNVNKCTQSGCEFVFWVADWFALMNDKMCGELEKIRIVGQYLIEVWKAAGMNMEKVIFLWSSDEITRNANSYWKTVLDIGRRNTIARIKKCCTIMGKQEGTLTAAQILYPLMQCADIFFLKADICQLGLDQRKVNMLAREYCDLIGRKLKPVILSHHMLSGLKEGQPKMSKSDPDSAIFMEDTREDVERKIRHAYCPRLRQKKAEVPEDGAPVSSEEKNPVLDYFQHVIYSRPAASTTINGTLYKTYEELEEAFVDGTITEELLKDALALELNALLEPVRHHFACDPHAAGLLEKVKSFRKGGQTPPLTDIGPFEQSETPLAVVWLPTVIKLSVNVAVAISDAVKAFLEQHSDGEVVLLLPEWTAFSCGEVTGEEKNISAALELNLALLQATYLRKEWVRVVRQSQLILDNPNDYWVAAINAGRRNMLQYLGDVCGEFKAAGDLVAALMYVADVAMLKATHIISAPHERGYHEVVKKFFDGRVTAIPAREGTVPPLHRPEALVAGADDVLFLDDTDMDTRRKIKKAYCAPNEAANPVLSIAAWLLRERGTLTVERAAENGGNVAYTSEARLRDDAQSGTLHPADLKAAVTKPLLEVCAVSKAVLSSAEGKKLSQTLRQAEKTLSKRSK
Nature of the assay: Trypanosoma cruzi tyrosyl tRNA synthetase (TcYRS) _High Tyrosine SOP. Also: in the data most compounds retested in dose-response had high values. It is filed as functional. The note with it: 30 µM.

For assay [8], the target named is T4, Tyrosyl-tRNA synthetase, putative (Trypanosoma cruzi (strain CL Brener)). Nature of the assay: Trypanosoma cruzi tyrosyl tRNA synthetase (TcYRS) SOP. The assay is classed as functional. The settings on record: 30 µM.
For assay [9], the target named is Chromo domain-containing protein 1 (Saccharomyces cerevisiae (strain ATCC 204508 / S288c) (Baker's yeast)) (UniProt P32657). Nature of the assay: ScCHD-1 Enzyme Inhibition Assay. Also: in the data most compounds retested in dose-response had high values. The assay is classed as functional. The settings on record: 30 µM.
Chain of Chromo domain-containing protein 1 (Saccharomyces cerevisiae (strain ATCC 204508 / S288c) (Baker's yeast)) (P32657 whole entry, the tested form may be a part): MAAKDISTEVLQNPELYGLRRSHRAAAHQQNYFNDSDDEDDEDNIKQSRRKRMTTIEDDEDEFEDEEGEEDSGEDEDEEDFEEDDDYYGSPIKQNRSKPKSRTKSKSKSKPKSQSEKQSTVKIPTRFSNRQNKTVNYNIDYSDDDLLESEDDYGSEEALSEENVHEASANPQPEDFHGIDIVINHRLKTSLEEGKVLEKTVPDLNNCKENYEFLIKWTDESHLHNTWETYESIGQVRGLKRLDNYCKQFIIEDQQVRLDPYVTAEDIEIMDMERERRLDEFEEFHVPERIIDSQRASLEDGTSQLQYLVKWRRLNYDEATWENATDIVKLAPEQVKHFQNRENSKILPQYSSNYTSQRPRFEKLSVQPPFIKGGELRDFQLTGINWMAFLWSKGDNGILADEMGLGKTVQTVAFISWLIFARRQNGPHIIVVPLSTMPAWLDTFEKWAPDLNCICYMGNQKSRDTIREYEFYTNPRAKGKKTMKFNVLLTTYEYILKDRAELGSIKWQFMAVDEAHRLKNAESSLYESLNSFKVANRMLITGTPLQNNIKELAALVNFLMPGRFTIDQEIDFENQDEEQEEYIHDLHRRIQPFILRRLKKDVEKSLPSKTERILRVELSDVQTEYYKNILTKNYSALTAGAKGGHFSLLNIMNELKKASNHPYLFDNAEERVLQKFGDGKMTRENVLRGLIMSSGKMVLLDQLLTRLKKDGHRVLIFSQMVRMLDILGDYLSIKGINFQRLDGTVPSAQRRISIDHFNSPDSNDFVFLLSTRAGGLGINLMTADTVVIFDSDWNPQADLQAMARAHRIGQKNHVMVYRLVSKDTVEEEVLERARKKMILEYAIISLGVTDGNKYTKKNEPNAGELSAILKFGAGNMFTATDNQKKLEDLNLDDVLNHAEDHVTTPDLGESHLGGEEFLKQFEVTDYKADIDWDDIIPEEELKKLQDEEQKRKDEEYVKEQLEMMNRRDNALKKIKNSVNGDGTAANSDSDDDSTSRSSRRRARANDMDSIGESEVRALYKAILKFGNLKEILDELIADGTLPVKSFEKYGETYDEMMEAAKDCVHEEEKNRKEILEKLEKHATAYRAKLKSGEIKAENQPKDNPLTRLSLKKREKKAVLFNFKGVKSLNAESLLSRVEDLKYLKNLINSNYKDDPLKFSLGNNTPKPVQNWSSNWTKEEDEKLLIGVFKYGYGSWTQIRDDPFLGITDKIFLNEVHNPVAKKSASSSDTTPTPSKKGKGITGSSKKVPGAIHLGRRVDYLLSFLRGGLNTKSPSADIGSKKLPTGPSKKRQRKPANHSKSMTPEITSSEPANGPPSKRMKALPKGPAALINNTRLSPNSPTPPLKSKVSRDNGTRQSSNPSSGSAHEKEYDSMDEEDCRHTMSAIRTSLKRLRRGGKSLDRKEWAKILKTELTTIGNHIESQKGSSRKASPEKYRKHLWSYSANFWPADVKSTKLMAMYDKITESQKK

For some of these results: Results with a measured potency or affinity are listed apart.

Chain of Protein translocase subunit SecA (Escherichia coli (strain K12)) (P10408 whole entry): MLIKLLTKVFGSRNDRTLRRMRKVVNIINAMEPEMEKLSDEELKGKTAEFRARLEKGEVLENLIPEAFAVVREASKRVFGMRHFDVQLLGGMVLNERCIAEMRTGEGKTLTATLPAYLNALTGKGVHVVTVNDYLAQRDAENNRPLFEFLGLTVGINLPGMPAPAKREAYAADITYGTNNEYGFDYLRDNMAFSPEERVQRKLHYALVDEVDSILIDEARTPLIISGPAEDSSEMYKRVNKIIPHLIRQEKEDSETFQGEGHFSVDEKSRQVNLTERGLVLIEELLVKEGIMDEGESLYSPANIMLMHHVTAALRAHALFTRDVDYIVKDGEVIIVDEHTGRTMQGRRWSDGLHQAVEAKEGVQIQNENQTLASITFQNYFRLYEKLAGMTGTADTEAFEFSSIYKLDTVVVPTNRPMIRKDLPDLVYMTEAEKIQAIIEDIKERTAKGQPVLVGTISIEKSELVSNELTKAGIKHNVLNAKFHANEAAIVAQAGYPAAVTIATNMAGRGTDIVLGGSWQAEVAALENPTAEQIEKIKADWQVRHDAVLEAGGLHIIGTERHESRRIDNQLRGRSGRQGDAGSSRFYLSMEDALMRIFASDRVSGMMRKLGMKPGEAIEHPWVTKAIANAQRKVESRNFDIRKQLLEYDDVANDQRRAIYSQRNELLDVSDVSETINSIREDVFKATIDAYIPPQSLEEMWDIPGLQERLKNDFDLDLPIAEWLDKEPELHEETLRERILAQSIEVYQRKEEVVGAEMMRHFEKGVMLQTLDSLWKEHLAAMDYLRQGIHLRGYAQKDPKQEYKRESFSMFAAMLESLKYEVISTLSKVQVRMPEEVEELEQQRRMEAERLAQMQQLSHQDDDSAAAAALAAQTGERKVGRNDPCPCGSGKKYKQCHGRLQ
Chain of Sialic acid-binding Ig-like lectin 9 (Homo sapiens) (Q9Y336 whole entry): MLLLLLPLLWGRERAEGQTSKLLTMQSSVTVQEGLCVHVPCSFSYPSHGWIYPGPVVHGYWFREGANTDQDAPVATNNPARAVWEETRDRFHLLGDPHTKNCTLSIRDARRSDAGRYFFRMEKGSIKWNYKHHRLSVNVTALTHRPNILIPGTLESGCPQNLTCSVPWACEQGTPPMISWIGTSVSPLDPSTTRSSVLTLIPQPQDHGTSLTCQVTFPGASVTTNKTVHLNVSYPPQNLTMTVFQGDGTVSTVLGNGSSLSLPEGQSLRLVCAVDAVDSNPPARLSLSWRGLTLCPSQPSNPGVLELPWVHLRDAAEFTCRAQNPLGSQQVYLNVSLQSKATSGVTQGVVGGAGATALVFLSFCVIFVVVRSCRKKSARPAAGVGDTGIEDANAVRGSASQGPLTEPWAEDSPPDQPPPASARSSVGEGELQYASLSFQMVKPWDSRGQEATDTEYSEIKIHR

With `CS(=O)(=O)N1CC[C@H]2C[C@@H](C(=O)N3CCOCC3)O[C@@H]2C1`, the Percent Effect is -3.64% in assay [1]; -8% in [2]; 8.84% in [3]; 4.61% in assay [4]; -1.54% in the assay with Trypanosoma cruzi; -53.2% in assay [5]. In addition, the Percent Effect in assay [6] was 2.73%; in the assay filed under Homo sapiens, -12.5%; in assay [7], -2.08%; in assay [8], -7.5%; in [9], 1.18%.
In the case of `Cc1nc(C)n(CC2CCCN(CCC(=O)N3CCCCC3)C2)n1` (stereo unspecified), the Percent Effect in assay [1] is -1.52%; in [2] it was -2.6%; in assay [3] it was 7.57%; in assay [4], -4.47%; in the assay on Trypanosoma cruzi it was -4.21%; in assay [5], 5.26%. For the same molecule, the Percent Effect in [6] is -0.566%; in the assay filed under Homo sapiens it was 20.7%; in [7] it was 0%; in assay [8], 0%; in [9], 4.58%.
Regarding `CCc1cccc(N2CCC(NC(=O)c3ccc(=O)[nH]n3)CC2)c1`, the Percent Effect is -0.605% in assay [1]; 3.8% in [2]; 2.33% in assay [3]; 1.07% in assay [4]; -4.82% with Trypanosoma cruzi; 4.52% in [5]. Moreover, the Percent Effect was 15.8% in assay [6]; 21% in the assay listed under Homo sapiens; 5.21% in [7]; 15.2% in assay [8]; -11.3% in assay [9].
As for `O=C(NCCNc1ccccn1)N1CCSCC1`, the Percent Effect in assay [1] is -7.13%; in assay [2], 5.41%; in [3], 23.3%; in assay [4] it was -0.67%; in the assay with Trypanosoma cruzi, -4.43%; in [5] it was 0.802%. The Percent Effect in assay [6] is 6.67%; in the assay listed under Homo sapiens, 5.29%; in assay [7] it was 1.48%; in assay [8] it was 1.24%; in [9] it was -1.12%.
`N#Cc1ccnc(N2CCN(C(=O)Cc3ccc4c(c3)CCO4)CC2)c1`: the Percent Effect was -5.74% in [1]; 21.1% in [2]; -3.75% in assay [3]; 4.19% in assay [4]; 5.83% with Trypanosoma cruzi; 0% in [5]. Further, the Percent Effect is 13.4% in [6]; 1.61% in the assay filed under Homo sapiens; 2.45% in assay [7]; 19.5% in [8]; -11.9% in assay [9].
As to `Cc1cc(C)n(C2CCCN(C(=O)c3cc(C4CC4)on3)C2)n1` (stereo unspecified), the Percent Effect was -4.93% in assay [1]; 5.2% in assay [2]; -0.0913% in assay [3]; -0.636% in [4]; 4.41% with Trypanosoma cruzi; -1.05% in assay [5]. In addition, the Percent Effect in assay [6] was 13.8%; in the assay filed under Homo sapiens, -1.26%; in assay [7] it was 1.91%; in assay [8] it was 9.41%; in assay [9], -18.6%.
`COc1ccc(CNC2CCCN(Cc3noc(C)n3)C2)cc1F` (stereo unspecified): the Percent Effect in assay [1] is -10.4%; in [2] it was 10.4%; in assay [3], 0.711%; in assay [4], 4.31%; with Trypanosoma cruzi, -5.06%; in assay [5] it was -3.2%. Moreover, the Percent Effect in assay [6] was -1.01%; in the assay filed under Homo sapiens it was 32.5%; in [7], 0.971%; in assay [8], -2.44%; in assay [9], -5.61%.
Turning to `Cc1ccc(CNC(CN2CCN(C)CC2)c2ccccc2)cc1` (stereo unspecified), the Percent Effect was -5.66% in assay [1]; 8.11% in assay [2]; -8.66% in [3]; -0.353% in assay [4]; -2.05% in the assay with Trypanosoma cruzi; -1.74% in assay [5]. Besides, the Percent Effect in assay [6] is 7.64%; in the assay filed under Homo sapiens it was 13.4%; in [7], 3.23%; in assay [8] it was 8.64%; in [9], -3.22%.
`CN(Cc1ccccn1)C1COC2(CCN(Cc3nccs3)CC2)C1` (stereo unspecified): the Percent Effect in assay [1] is -4.64%; in assay [2] it was 21.3%; in assay [3], -8.85%; in assay [4] it was -0.12%; in the assay on Trypanosoma cruzi, 1.35%; in assay [5], -57.5%. Also, the Percent Effect is 12.8% in [6]; 5.05% in the assay filed under Homo sapiens; 5.21% in [7]; 20% in assay [8]; -11.7% in assay [9].
`OC(CN1CCN(Cc2ccc(F)cc2)CC1)C1CC1` (stereo unspecified): the Percent Effect in assay [1] is -4.82%; in assay [2], 8.22%; in assay [3] it was -8.34%; in assay [4], -6.79%; in the assay on Trypanosoma cruzi, 0.392%; in assay [5], 1.82%. The Percent Effect in [6] is 4.61%; in the assay listed under Homo sapiens, 2.15%; in [7] it was 6.45%; in assay [8], 20%; in [9], -4.22%.
Turning to `N#CCCN(C(=O)CN1CCCC1C1CCCCC1)c1ccccc1` (stereo unspecified), the Percent Effect in [1] was -2.43%; in [2] it was 0%; in assay [3], -4.92%; in [4], 3.65%; with Trypanosoma cruzi, -1.56%; in [5] it was 2.5%. The Percent Effect came to 15.1% in assay [6]; 17.1% in the assay filed under Homo sapiens; 12.9% in assay [7]; 8.54% in assay [8]; 0.924% in assay [9].

For the origin of these results see ChEMBL document CHEMBL3988442, “University of Dundee, Small-Polar-MMV Screening Library” (2021).
